Source: PubChem BioAssay
A selection: hits, their analogues and other compounds. The true share with any hit is near 3.4%.
Giardia FBPA inh = blocks Giardia fructose-bisphosphate aldolase activity. A8B2U2. purified Giardia FBPA. Potency, µM (titrated, usually from 59.6 µM), inactives show top-dose activity, negative = inhibition, hits mostly inhibitors. 290,000 tested, 0.71% active. AID 2451; also: nearly all actives have a fitted effect of over 55% in size
Target sequence (A8B2U2 whole entry, looked up): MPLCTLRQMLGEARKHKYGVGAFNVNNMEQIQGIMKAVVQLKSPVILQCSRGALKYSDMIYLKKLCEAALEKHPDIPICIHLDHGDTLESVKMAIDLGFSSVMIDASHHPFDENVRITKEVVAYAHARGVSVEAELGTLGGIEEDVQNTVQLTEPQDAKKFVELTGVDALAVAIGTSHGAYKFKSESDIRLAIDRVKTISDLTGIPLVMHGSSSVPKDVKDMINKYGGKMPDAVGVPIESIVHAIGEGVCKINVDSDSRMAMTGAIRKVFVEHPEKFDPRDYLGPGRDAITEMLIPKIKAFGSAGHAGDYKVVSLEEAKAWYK
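Giardia FBPA (40 nM reagent) was preincubated 10 min at RT with compound (up to 57.5 uM final), then substrate plus GAPDH/TPI/NAD/arsenate coupling system with diaphorase/resazurin was added; resorufin fluorescence (525/598 nm) was read after 20 min.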
RE007 growth inh = less growth of the S. pombe RE007 Vpr strain; S. pombe RE007 Vpr strain, BacTiter-Glo ATP luminescence, 24 h; Potency, µM (titrated, usually from 92.2 µM), inactives show top-dose activity change, negative = less growth, most hits filed as inhibitors; 360,000 tested, 0.21% active; AID 651644; active = well fitted falling curve with a large enough effect; inconclusive = small, poorly fitted or top-dose-only effect; inactive = no such curve, though single readings can be large or run the other way; also: nearly all actives have a fitted effect of over 50% in size
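Fission yeast strain RE007, carrying one chromosomally integrated HIV-1 vpr copy, was seeded at OD 0.01 in PMG+AL medium with 23 nL pinned compound. After 24 h at 30 °C and 99% humidity, viability was read by BacTiter-Glo luminescence.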
AmpC no deterg = blocks E. coli AmpC beta-lactamase in detergent-free assay; Potency, µM (top dose mostly 57.1 µM), for inactives: top-dose activity change, negative = inhibition, actives largely listed as inhibitors; 330,000 tested, 0.52% active; AmpC nitrocefin hydrolysis, absorbance 480 nm, 0.0001% Triton; P00811; AID 485341;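 also: plate controls were no compound for no effect and no enzyme for full effect; nearly all actives have a fitted effect of over 20% in size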
Target sequence (P00811 whole entry, looked up): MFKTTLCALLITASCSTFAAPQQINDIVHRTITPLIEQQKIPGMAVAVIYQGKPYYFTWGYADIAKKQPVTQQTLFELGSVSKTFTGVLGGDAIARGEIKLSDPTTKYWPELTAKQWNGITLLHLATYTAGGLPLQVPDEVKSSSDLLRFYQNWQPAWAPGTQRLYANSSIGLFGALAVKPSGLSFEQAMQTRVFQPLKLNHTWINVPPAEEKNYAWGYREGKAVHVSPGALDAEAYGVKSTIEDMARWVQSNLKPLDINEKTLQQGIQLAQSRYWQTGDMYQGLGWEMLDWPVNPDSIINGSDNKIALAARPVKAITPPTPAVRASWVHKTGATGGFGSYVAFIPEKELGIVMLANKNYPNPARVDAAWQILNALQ
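20 mM phosphate pH 7.0 + 0.01% (detergent screen) or 0.0001% Triton X-100; 5.3 nM AmpC reagent; cpd preinc 15 min RT; nitrocefin (800 uM stock) to start; A480 q20 s × 4 min; Activity was normalised to no-enzyme and no-compound control wells.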
Sm TGR block = blocks Schistosoma mansoni thioredoxin glutathione reductase; purified TGR, DTNB reduction, TNB absorbance 405 nm; Potency, µM (top dose mostly 114 µM), for the others: at the highest dose activity change, negative = inhibition, hits mostly inhibitors; 360,000 tested, 3% active; also: nearly all actives have a fitted effect of over 60% in size
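First, TGR (20 nM dispensed) and NADPH were mixed with compound. Second, a 15 min room-temperature incubation followed. Third, further NADPH and then DTNB were added to start the reaction. Finally, TNB absorbance was monitored kinetically.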
AmpC detergent = AmpC beta-lactamase inhibition with detergent present | P00811 | Potency, µM (top dose mostly 114 µM), for the others: at the top dose activity change, negative = inhibition, hits mostly inhibitors | 370,000 tested, 0.041% active | AmpC hydrolysis of nitrocefin, absorbance 480 nm, 0.01% Triton | AID 485294;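 also: 0% = no-compound wells and -100% = no-enzyme wells; nearly all actives have a fitted effect of over 25% in size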
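20 mM phosphate pH 7.0 + 0.01% (detergent screen) or 0.0001% Triton X-100; 5.3 nM AmpC reagent; cpd preinc 15 min RT; nitrocefin (800 uM stock) to start; A480 q20 s × 4 min; Activity was normalised to no-enzyme and no-compound control wells.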
Active calls of the source: *; ? = inconclusive; . = not tested or not shown. Unless noted, calls follow the shape of the dose curve; as a rule, active = well fitted curve in the direction sought with a large enough effect; inconclusive = small, poorly fitted or top-dose-only effect, or another doubt; inactive = no such curve, though single readings can be large; an effect the other way counts as inactive or inconclusive. Unless noted, % is scaled to controls: 0 for no effect and ±100 for the full control effect; potency is read from the fitted curve at half-maximal effect.

SMILES	Giardia FBPA inh	RE007 growth inh	AmpC no deterg	Sm TGR block	AmpC detergent
Cc1cc(C(=O)OCC(=O)Nc2ccccc2F)c(C)o1	0.7%	-16.2%	-40.7%	6.8%	?
COc1cccc(NC(=O)c2nc(SC)ncc2Cl)c1	-5.0%	-4.5%	-17.9%	3.8%	-0.5%
O=C(NCc1ccco1)C(c1ccccc1)N(C(=O)Cc1cccs1)c1cccnc1 (stereo not given)	8.4%	4.0%	-4.2%	-32.1%	-8.2%
O=c1cnn(Cc2ccc(F)cc2)c2ccccc12	12.3%	4.0%	-0.2%	9.2%	-3.8%
COCc1cc(C)nc(N/N=C/c2ccc(-c3ccc(Cl)cc3[N+](=O)[O-])o2)c1C#N	?	-12.9%	-26.9%	8.91µM*	3.3%
N[C@@H](Cc1ccc(O)cc1)C(=O)O	-1.3%	.	.	.	.
C=CCOc1ccc(CC2C(=O)N(C)C(=O)N(C)C2=O)cc1	-0.5%	-1.2%	10.2%	25.1µM*	-2.4%
CN1CCN(CC(=O)c2ccccc2F)CC1	?	-1.9%	-17.6%	11.2µM*	4.4%
CC1C(=O)N(Cc2cn(CCC3OCCO3)nn2)CCS(=O)(=O)N1Cc1ccc(-c2ccncc2)cc1 (stereo not given)	.	4.2%	.	.	.
NC(Cc1ccc(O)c(O)c1)C(=O)O (stereo not given)	15.8µM*	.	.	.	.
O=C(/C=C/c1ccc(O)c(O)c1)O[C@H](Cc1ccc(O)c(O)c1)C(=O)O	?	.	?	3.16µM*	?
COc1ccc(C2C3=C(CCCC3=O)N(CC(=O)O)C3=C2C(=O)CCC3)cc1Cl	-18.8%	-13.0%	-23.9%	50.1µM*	-11.8%
COC(=O)C1=C(O)/C(=C\c2ccc(O)c(OC)c2)N=C1C	?	-7.2%	-18.1%	50.1µM*	?
CN1CCN(C(c2ccc(C(F)(F)F)cc2)c2cc(Cl)c3cccnc3c2O)CC1 (stereo not given)	19.1%	.	1.0%	0.631µM*	-6.7%
CNC(=O)Oc1ccccc1OC(C)C	1.2%	8.3%	.	.	.
O=C(C1CCN(C2CC(=O)N(c3ccc(Cl)cc3)C2=O)CC1)N1CCOCC1 (stereo not given)	-0.2%	12.6µM*	-12.3%	14.1µM*	-15.5%
COCCn1c(=NC(=O)CCS(=O)(=O)c2ccccc2)sc2cc(F)ccc21	.	2.4%	34.3%	39.8µM*	2.5%
C1=C(c2ccc(-c3ccccc3)cc2)Nc2ncnn2C1c1ccco1 (stereo not given)	0.8%	?	-51.0%	22.4µM*	-2.4%
COc1ccc(-c2nnc(NC(=O)c3ccc4c(c3)OCCO4)o2)cc1	?	-6.7%	-28.4%	5.0%	0.4%
C/C(=N\NC(=O)CNC(=O)c1ccncc1)c1ccc(C)cc1	0.6%	6.7%	3.5%	-0.2%	0.2%
COc1ccc(CCN2C(=O)C=CC2=O)cc1OC	.	5.62µM*	.	.	.
CC(C)c1nnc(NC(=O)CCC(=O)NCc2ccc(F)cc2)s1	-2.5%	1.7%	-11.2%	7.6%	3.1%
COCCN(CC(=O)Nc1cccc(C)c1C)C(=O)Cc1cccs1	.	-11.1%	-3.9%	-6.6%	?
O=C(Oc1cccc2cccnc12)c1cccc(N2C(=O)C3C4CCC(C4)C3C2=O)c1 (stereo not given)	-20.3%	15.8µM*	0.9%	-8.2%	-5.2%
COc1ccc(/C=C/C(=O)c2ccc([N+](=O)[O-])o2)cc1OC	.	0.0%	1.0%	6.31µM*	-14.5%
SMILES	Giardia FBPA inh	RE007 growth inh	AmpC no deterg	Sm TGR block	AmpC detergent
O=C(Cn1cnc2sc(-c3ccccc3)cc2c1=O)NCc1ccco1	-7.6%	-7.8%	-30.4%	12.6µM*	-5.6%
COc1ccc(S(=O)(=O)NCc2ccccc2)cc1Br	0.7%	.	-31.3%	-25.4%	?
N#Cc1c(Cl)nc(N/N=C/c2ccccc2)c(Cl)c1Cl	-26.6%	-0.8%	-39.3%	-29.4%	-18.1%
CCOC(=O)C(NC(C)=O)C(=O)Nc1ccc(C(C)C)cc1 (stereo not given)	0.3%	5.4%	10.5%	.	2.5%
Cc1cccc(CCN2CCN=C2N(C)C)c1	.	-1.0%	-14.5%	3.3%	?
CSc1nsc(/C=C/Nc2ccc(Cl)cc2)c1C#N	-21.2%	-1.0%	17.8µM*	-16.9%	-4.8%
CC(=O)OC1C(=O)OCC23CCC4(C)OC4C2OC2CC(OC(=O)C=CC=CC(=O)OCCC1C)C3(C)C21CO1 (stereo not given)	.	5.62µM*	.	.	.
CCC(=O)Nc1c2c(nn1-c1ccccc1)CSC2	18.2%	5.9%	-6.6%	50.1µM*	?
Cc1ccc(C2/C(=C(/O)c3ccccc3)C(=O)C(=O)N2CCN2CCOCC2)o1 (stereo not given)	-15.0%	-7.7%	-10.0%	44.7µM*	4.2%
CC(C)CC(=O)NC1CC(=O)N(c2ccc3c(c2)OCCO3)C1 (stereo not given)	.	.	.	-4.0%	-1.7%
Cc1oc(-c2ccccc2F)nc1CS(=O)(=O)CC(=O)N1CCN(Cc2ccccc2)CC1	1.8%	-13.2%	195.5%	12.6µM*	-19.1%
CC(C)(C)c1ccc(CSc2nnc(-c3ccccn3)n2Cc2ccco2)cc1	-10.7%	-0.1%	22.0%	-27.5%	-6.0%
CC(/C=N\NC(=O)c1ccc2c(c1)OCO2)c1ccccc1 (stereo not given)	7.0%	-5.4%	-26.4%	-8.3%	-2.6%
COc1ccc(NC2CCN(C3CC(=O)N(c4ccc(F)c(Cl)c4)C3=O)CC2)cc1 (stereo not given)	-24.7%	6.31µM*	114.9%	11.2µM*	1.0%
COc1cccc(C2=CC(c3ccccc3)n3ncnc3N2)c1 (stereo not given)	9.4%	.	-4.1%	14.1µM*	-1.1%
O=S(=O)(c1ccc(NC(=S)N2CCN(c3ccc(O)cc3)CC2)cc1)N1CCOCC1	-9.8%	2.6%	-15.2%	-7.8%	1.2%
COCO/C=C(\NC(C)=O)c1ccccc1	.	-0.8%	-15.0%	-32.0%	-2.1%
